Structures are written as SMILES. Active and inactive are the calls of the source.

From PubChem BioAssay come the findings set out here.

Test [1] concerns Plasmodium falciparum Sir2 (PF13_0152, Sir2A). The experiment in a line: Plasmodium falciparum Sir2A binding compounds – biochemical, small-molecule microarray, 635 nm fluorescence, primary screen (AID 1098).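 Also: score merges spot fluorescence intensity with its signal-to-noise ratio.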 The note with it: fluorescence 635 nm, higher = more signal.
Test [2] can be described thus: probe aDKK1 binding to arrayed compounds – biochemical, biotinylated probe, 635/667 nm fluorescence, primary screen (AID 1099).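 Also: score merges 667nm spot fluorescence with signal to noise across triplicate slides.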 The note with it: small-molecule microarray, higher = more signal.
A short description of test [3]: probe aCHRDL2 binding to arrayed compounds – biochemical, biotinylated probe, 635/667 nm fluorescence, primary screen (AID 1100). The following applies: small-molecule microarray, higher = more signal.
The nature of test [4]: change in splice reporter luminescence, either direction, cell-based, HEK293, spliceosome inhibition project, primary screen (AID 1101).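 Also: HEK293 cells carrying a splicing-competent luciferase reporter gene; test concentration not given here.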 The note with it: HEK293 splicing luciferase reporter, 24 h, higher = more signal, called active from +8 up or from −8 down. (In general: Reporter assays use an easily measured gene product as a stand-in for the process of interest.)
The target in test [5] is Fibroblast growth factor 10 (Homo sapiens) (UniProt O15520). Description: compounds binding fibroblast growth factor 10 – biochemical, small-molecule microarray, 635 nm fluorescence, primary screen (AID 1102). The note with it: FGF10 binding, fluorescence 635 nm, higher = more signal.
Test [6] has as its system glycogen synthase kinase-3 (GSK3A per assay name; protocol says GSK3B). Description: compounds binding glycogen synthase kinase-3 – biochemical, small-molecule microarray, 635 nm fluorescence, GSK3A, primary screen (AID 1103). Also: the record names both GSK3A and GSK3B. The following applies: fluorescence 635 nm, higher = more signal.
In test [7] the target is Epidermal growth factor receptor (Homo sapiens) (UniProt P00533). Description: compounds binding epidermal growth factor receptor – biochemical, small-molecule microarray, 635 nm fluorescence, primary screen (AID 1104).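 Also: score merges 667 nm emission intensity with spot signal to noise over triplicate slides.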 The note with it: EGFR binding, higher = more signal.
Test [8] concerns the target Follistatin-related protein 3 (Homo sapiens) (UniProt O95633). The experiment in a line: compounds binding follistatin-related protein 3 – biochemical, small-molecule microarray, 635 nm fluorescence, primary screen (AID 1105).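 Also: score merges emission near 667 nm and signal to noise per printed spot across three slides.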 The note with it: FSTL3 binding, higher = more signal.
In test [9] the target is Dickkopf-related protein 1 (Homo sapiens) (UniProt O94907). Description: small molecules binding DKK1 protein – biochemical, small-molecule microarray, 635 nm fluorescence scan, primary screen (AID 1106).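 Also: score merges emission near 667 nm with signal to noise over three replicate slides.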 The note with it: higher = more signal.
Test [10] concerns Inhibin beta A chain (activin A). The experiment in a line: small molecules binding activin A – biochemical, small-molecule microarray, 635 nm fluorescence scan, primary screen (AID 1107).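 Also: mouse activin A protein probed at 4.33 µg/mL on printed slides; score merges bound-protein fluorescence near 667 nm with spot signal-to-noise.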 The following applies: INHBA, higher = more signal.
For test [11], the system named is Human papillomavirus type 1a protein E7 (residues 44-93). The experiment in a line: small molecules binding HPV E7 44-93 – biochemical, small-molecule microarray, residues 44-93, 635 nm fluorescence, primary screen (AID 1108).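 Also: E7 fragment applied at 1 µg/mL in TBST for 1 h at 4 C; score combines spot fluorescence with its signal to noise ratio.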 The following applies: fluorescence 635 nm, higher = more signal.
A short description of test [12]: hepatitis C replication reporter changes, two-sided – Huh7 cells, luciferase reporter, HCV replication inhibitor project, primary screen (AID 1109).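 Also: huh7 hepatoma cells harbouring a luciferase neomycin HCV replicon reporter; luciferase luminescence as measure of HCV replicon replication; test concentration not given here.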 The following applies: Huh7 HCV replicon luciferase reporter, 48 h; higher = more signal.
Test [13] concerns the target Left-right determination factor 2 (Homo sapiens) (UniProt O00292). Description: small molecules binding LEFTY2 protein – biochemical, small-molecule microarray, 635 nm fluorescence scan, primary screen (AID 1110). The note with it: higher = more signal.
Test [14] concerns the target Calmodulin-1 (Homo sapiens) (UniProt P0DP23). The experiment in a line: small molecules binding calmodulin-1 with EGTA – biochemical, small-molecule microarray, Cy5-labelled CALM1, profiling panel (AID 1111).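 Also: labelled calmodulin applied in Tris saline Tween buffer holding calcium plus EGTA and DTT.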 The following applies: Cy5-CALM1 binding fluorescence, higher = more signal.
The target is the same in test [15]. Description: small molecules binding Ca-loaded calmodulin-1 – biochemical, small-molecule microarray, Cy5-labelled CALM1, plus calcium, artefact control for SMM control-protein annotation, profiling panel (AID 1112).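 Also: score merges spot fluorescence with signal to noise from triplicate slides.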 The note with it: Cy5-CALM1 binding fluorescence, higher = more signal.
Test [16] in a line: probe aWnt5a binding to arrayed compounds – biochemical, biotinylated probe, 635/667 nm fluorescence, primary screen (AID 1113).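 Also: score merges 667 nm fluorescence intensity with signal-to-noise per printed feature.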 The following applies: small-molecule microarray, higher = more signal.
A short description of test [17]: probe aShh binding to arrayed compounds – biochemical, biotinylated probe, 635/667 nm fluorescence, primary screen (AID 1114).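 Also: probe is biotin-labelled aShh protein from a stem cell growth factor screen; measures binding of labelled protein to compounds printed on the slide; score merges feature fluorescence at 667 nm with signal-to-noise.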 The note with it: small-molecule microarray, higher = more signal.
The nature of test [18]: probe aNog binding to arrayed compounds – biochemical, biotinylated probe, 635/667 nm fluorescence, primary screen (AID 1115).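 Also: probe is biotinylated aNog protein used at 0.15 µg/mL for 1 h at 4 C; z-score combines 667 nm fluorescence of each spot with its signal to noise.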 The note with it: small-molecule microarray, higher = more signal.
The target of test [19] is Torsin-1A-interacting protein 1 (Homo sapiens) (UniProt Q5JTV8). The experiment in a line: compound microarray binding of lysate hLAP1 – cell lysate, small-molecule microarray, COS7 lysate, 635/667 nm fluorescence, primary screen (AID 1116). The following applies: 635 nm fluorescence, higher = more signal.
Test [20] deals with Alpha-bungarotoxin (Bungarus multicinctus) (UniProt P60615). Description: compounds binding labelled alpha-BTX control protein – biochemical, small-molecule microarray, Alexa647 label, 635/667 nm fluorescence, artefact control for SMM control protein annotation, profiling panel (AID 1117). The following applies: alpha-BTX-A647 binding fluorescence, higher = more signal.
Chain of Alpha-bungarotoxin (Bungarus multicinctus) (P60615 whole entry, looked up): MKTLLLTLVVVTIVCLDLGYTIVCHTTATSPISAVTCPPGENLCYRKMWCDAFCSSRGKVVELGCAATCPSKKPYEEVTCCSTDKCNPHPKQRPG

Chain of Fibroblast growth factor 10 (Homo sapiens) (O15520 whole entry, looked up): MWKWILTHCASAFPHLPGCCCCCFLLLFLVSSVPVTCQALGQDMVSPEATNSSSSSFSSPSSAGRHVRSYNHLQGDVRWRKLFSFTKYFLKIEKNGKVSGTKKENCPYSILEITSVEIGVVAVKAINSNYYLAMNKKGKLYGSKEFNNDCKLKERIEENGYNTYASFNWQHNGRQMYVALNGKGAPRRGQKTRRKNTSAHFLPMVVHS
Chain of Dickkopf-related protein 1 (Homo sapiens) (O94907 whole entry, looked up): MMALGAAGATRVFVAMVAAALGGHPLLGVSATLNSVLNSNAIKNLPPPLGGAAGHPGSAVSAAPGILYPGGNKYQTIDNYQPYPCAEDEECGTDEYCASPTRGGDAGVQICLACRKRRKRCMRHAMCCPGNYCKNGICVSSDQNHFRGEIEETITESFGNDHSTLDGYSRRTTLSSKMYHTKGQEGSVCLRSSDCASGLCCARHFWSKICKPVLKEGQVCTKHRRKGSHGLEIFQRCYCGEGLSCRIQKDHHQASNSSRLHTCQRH
Chain of Epidermal growth factor receptor (Homo sapiens) (P00533 whole entry, looked up): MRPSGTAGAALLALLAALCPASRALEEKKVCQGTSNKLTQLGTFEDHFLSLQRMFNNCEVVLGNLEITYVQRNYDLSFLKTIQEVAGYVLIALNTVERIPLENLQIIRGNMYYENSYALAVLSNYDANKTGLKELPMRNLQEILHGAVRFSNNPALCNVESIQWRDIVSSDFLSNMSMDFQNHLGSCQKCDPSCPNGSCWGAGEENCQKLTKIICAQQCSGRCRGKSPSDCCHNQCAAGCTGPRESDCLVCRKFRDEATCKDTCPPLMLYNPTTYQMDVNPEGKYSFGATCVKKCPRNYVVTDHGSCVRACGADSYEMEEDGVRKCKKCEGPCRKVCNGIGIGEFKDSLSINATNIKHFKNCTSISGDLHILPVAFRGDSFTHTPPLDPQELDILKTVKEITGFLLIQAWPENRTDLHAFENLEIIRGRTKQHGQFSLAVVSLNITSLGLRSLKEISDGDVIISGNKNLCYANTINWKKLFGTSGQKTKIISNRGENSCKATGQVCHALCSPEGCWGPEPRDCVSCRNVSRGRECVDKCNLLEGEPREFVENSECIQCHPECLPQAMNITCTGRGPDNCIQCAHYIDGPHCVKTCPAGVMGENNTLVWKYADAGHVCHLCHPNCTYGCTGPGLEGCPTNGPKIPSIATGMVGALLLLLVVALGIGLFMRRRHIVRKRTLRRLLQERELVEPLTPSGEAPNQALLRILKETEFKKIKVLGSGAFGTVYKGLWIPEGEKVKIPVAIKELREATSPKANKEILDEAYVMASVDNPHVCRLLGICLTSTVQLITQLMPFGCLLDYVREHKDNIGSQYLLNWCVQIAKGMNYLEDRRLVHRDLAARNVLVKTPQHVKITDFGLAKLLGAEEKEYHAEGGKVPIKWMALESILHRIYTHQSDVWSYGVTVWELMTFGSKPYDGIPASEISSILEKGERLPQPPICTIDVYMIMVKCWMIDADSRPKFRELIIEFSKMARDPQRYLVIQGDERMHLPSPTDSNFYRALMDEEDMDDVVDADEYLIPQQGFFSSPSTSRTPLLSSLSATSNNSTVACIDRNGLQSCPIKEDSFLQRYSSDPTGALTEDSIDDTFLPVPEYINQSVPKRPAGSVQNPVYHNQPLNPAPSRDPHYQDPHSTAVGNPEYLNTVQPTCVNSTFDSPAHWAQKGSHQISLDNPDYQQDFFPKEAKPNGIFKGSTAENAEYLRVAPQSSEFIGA
Chain of Follistatin-related protein 3 (Homo sapiens) (O95633 whole entry, looked up): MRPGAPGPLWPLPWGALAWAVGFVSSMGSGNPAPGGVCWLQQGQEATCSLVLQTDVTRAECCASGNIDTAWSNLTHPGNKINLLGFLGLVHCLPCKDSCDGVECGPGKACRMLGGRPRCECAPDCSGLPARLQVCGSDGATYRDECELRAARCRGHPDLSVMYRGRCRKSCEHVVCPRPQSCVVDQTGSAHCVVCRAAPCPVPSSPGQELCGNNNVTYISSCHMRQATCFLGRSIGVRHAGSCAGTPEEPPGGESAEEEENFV
Chain of Torsin-1A-interacting protein 1 (Homo sapiens) (Q5JTV8 whole entry, looked up): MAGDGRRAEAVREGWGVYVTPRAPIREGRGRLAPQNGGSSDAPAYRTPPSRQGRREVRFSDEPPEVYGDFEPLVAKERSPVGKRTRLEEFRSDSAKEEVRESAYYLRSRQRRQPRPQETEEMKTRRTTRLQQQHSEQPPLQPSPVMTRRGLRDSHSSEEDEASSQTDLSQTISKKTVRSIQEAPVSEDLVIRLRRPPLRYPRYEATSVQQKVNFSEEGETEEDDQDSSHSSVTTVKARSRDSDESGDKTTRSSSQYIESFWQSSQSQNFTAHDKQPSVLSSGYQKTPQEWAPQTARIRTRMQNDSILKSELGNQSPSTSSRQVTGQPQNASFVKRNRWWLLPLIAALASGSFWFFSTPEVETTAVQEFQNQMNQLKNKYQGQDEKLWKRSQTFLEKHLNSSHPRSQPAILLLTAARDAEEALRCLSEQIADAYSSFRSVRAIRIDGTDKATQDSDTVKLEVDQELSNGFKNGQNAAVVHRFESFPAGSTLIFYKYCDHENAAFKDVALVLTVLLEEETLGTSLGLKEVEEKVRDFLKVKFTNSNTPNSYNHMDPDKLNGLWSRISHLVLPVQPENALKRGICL
Chain of Left-right determination factor 2 (Homo sapiens) (O00292 whole entry, looked up): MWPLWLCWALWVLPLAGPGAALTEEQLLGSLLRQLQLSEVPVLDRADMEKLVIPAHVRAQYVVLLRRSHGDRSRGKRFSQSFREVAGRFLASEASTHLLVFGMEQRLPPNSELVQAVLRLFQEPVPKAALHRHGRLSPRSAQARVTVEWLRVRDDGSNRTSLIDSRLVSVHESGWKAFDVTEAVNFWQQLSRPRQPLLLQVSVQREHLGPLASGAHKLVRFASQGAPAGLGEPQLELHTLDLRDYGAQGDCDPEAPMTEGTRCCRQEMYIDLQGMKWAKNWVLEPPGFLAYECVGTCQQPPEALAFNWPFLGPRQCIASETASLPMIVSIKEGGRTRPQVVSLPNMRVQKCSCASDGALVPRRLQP

As for `Cc1ccc([C@H]2[C@H](C(=O)O)[C@H](Sc3ccccc3)[C@@H](C(C)C)N2S(=O)(=O)c2ccc(C)cc2)cc1`, the composite z-score in [1] is 0.587; in [2], -0.403; in test [3], 0.355; in [5] it was 0.95; in [6], 1.22; in [7], 0.151. For the same molecule, the composite z-score in test [8] came to 0.905; in test [9], 0.168; in test [10], 0.417; in [11], 1.41; in test [13] it was 0.314; in test [14], 1.36. Also, the composite z-score in [15] is 0.904; in test [16], 0.0718; in test [17] it was -0.0709; in test [18] it was -0.528; in [19] it was 0.759; in test [20] it was 0.715. The z-score was 0.27 (inactive) in [4] and -0.981 in test [12].

Turning to `CCOC(=O)C[C@H]1[C@H](OC(=O)c2ccc(-c3ccccc3)cc2)[C@@H](NC(=O)c2ccc(-c3ccccc3)cc2)c2cc(OCCCO)ccc2N1C(=O)Cc1ccc(OC)cc1`, the composite z-score in test [1] was -0.253; in test [2], -0.0067; in [3], 0.45; in [5], 0.256; in [6] it was -0.194; in test [7], -0.0509. In addition, the composite z-score in test [8] is -0.0478; in test [9], 0.0032; in [10], 0.638; in test [11], 0.629; in test [13], -0.186; in [14], 0.382. The composite z-score was -0.971 in test [15]; -0.0765 in test [16]; -0.366 in test [17]; -0.456 in test [18]; 0.575 in test [19]; 0.0738 in [20]. For the same molecule, the z-score in test [4] was 0.101 (inactive); in test [12], -1.27.

On to `CC(C)N1C(=O)C[C@@](C(=O)NCc2ccccc2)(c2ccc([N+](=O)[O-])cc2)[C@H]1c1ccc(CO)cc1`, for which the composite z-score was 0.142 in test [1]; -0.0752 in test [2]; 0.934 in test [3]; 0.484 in [5]; 0.321 in [6]; -0.786 in [7]. Besides, the composite z-score in test [8] was -0.17; in [9], -0.0781; in [10], 0.0614; in test [11] it was 1.37; in [13] it was -0.57; in test [14] it was -0.47. Further, the composite z-score in [15] is -0.602; in [16], -0.0894; in test [17], -0.13; in test [18] it was -0.498; in test [19], 1.99; in [20], -0.148. Moreover, the results for the z-score in test [4] and in test [12] were 0.0798 (inactive) and -0.0323, respectively.

For `COCCOC(=O)N1C(=O)[C@@]2(c3cc(C#CCNC(N)=O)ccc31)[C@H](c1ccc(OCCO)cc1)N1[C@H](c3ccccc3)[C@H](c3ccccc3)OC(=O)[C@H]1[C@@H]2C(=O)N1CCc2cc(OC)c(OC)cc2C1`, the composite z-score in test [1] was 0.719; in test [2] it was 0.208; in [3], 0.676; in [5], 0.921; in test [6], 0.0059; in [7], 0.803. The composite z-score in test [8] was found to be 1.17; in [9] it was 0.455; in test [10], 0.959; in test [11], 0.901; in test [13], 0.603; in test [14], 0.243. Moreover, the composite z-score in [15] was 0.273; in [16], -0.148; in test [17], -0.0035; in test [18] it was -0.0428; in [19], 0.743; in test [20], 0.664. For the same molecule, the z-score in test [4] is 0.911 (inactive); in [12] it was -0.966.

In the case of `COCCOC(=O)N1C(=O)[C@@]2(c3cc(C#CCC(C(=O)OC)C(=O)OC)ccc31)[C@H](c1ccc(O)cc1)N1[C@H](c3ccccc3)[C@H](c3ccccc3)OC(=O)[C@H]1[C@@H]2C(N)=O`, the composite z-score in test [1] was found to be 0.224; in [2], 0.36; in test [3], 0.461; in [5], 0.833; in [6], 1.06; in test [7], 0.212. Further, the composite z-score amounted to 0.825 in [8]; 0.417 in test [9]; 0.626 in test [10]; 0.698 in test [11]; 0.715 in [13]; 0.537 in [14]. The composite z-score was -0.259 in test [15]; 0.0297 in test [16]; 0.0469 in [17]; 1.29 in test [18]; 1.03 in test [19]; 0.944 in [20]. Moreover, the z-score in test [4] is -1.06 (inactive); in [12], -0.633.
